Compounds without any hit were thinned out: in the full panel of roughly 83,000, 20% have a hit.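 Percent growth is the endpoint: 0 to 100 indicates growth inhibition (40 means 60% inhibition), 0 means no net growth, and negative values indicate cell death.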 Activity calls are given as the source filed them. The calls were made as follows: active = growth percent below 10; inactive = the rest.
test system: SK-MEL-2 melanoma; experiment: NCI-60 one-dose screen, 48 h (100 = growth as untreated, 0 = no growth, -100 = all killed); conditions: 10 µM unless noted

Row | SMILES | growth
1 | COc1nc(OC)nc(-c2cc(C(=O)c3ccc(Br)cc3)n3cc(C)cc(C)c23)n1 | 68.1% (inactive)
2 | CC(=O)OCC(=O)[C@@]1(O)[C@H](C)C[C@H]2[C@@H]3C=C(C)C4=Cc5c(cnn5-c5ccc(F)cc5)C[C@]4(C)[C@H]3[C@@H](O)C[C@@]21C | 22.5% (inactive)
3 | Brc1c(-c2ccncc2)nc2n1CCS2 | 92.7% (inactive)
4 | CC(=O)/C(=C\c1c(-c2ccccc2)[nH]c2ccccc12)S(=O)(=O)c1ccccc1 | -27.9% (active)
5 | COc1ccc(/C=N/c2cc(C(C)(C)C)nn2-c2ccccc2)cc1 | 124% (inactive)
6 | CCC1(CC)C(OC)NC(Br)=C(C#N)C1(C#N)C(N)=O (centres undefined) | 102% (inactive)
7 | COc1ccc(CN2C(=O)/C(=C\C(=O)c3ccc(OCCN4CCCC4)cc3)c3ccccc32)cc1 | 103% (inactive)
8 | COc1ccc(/C=C2\SC(=O)N(Cc3cc(=O)oc4ccc(OC)cc34)C2=O)cc1 | 99.9% (inactive)
9 | c1cc(C2CCCCC2)ccc1OCCCCCCN1CCNCC1 | 87.8% (inactive)
10 | COc1cc(/C=C/C(=O)/C=C(/C=C/c2ccc(OC(C)=O)c(OC)c2)OB(F)F)ccc1OC(C)=O | 86.9% (inactive)
11 | Cc1c([C@H](C(Cl)Cl)[C@H](O)[C@H]2C[C@H](C)C(=O)O2)ccc2c1C(=O)[C@H]1[C@H]2C[C@@H](Br)[C@@]23O[C@@H](CO[C@H]2O)CC13C (some centres undefined) | 74% (inactive)
12 | O=C1/C(=N\c2cc(=O)[nH]n2S(=O)(=O)c2ccccc2)Nc2ccccc21 | 102% (inactive)
13 | N=C(N)c1ccc(-c2ccc(-c3ccc(Cl)cc3)s2)s1 | -29.6% (active)
14 | COc1cc([C@@H]2c3cc4c(cc3[C@H](O)[C@H]3COC[C@@H]23)OCO4)cc(OC)c1OC | 89.3% (inactive)
15 | O=Nc1c(-c2c(O)[nH]c3cc(Br)ccc23)[nH]c2ccccc12 | -66.5% (active)
16 | CC(C)(C)C(=O)OCOP(=O)(OCOC(=O)C(C)(C)C)C1CC(O)N(O)C1=O (centres undefined) | 45.9% (inactive)
17 | CC1(C)CC(=O)C2=C(C1)Oc1nc(N)c(C#N)c(N)c1C2c1ccc(F)cc1 (centres undefined) | 107% (inactive)

Row | SMILES | growth
18 | O=C1c2cc([N+](=O)[O-])ccc2-c2cc(Cl)c(NC(=O)C(F)(F)F)cc21 | 97.1% (inactive)
19 | COc1ccc(CNCCCN2C(=O)c3ccc4c5c(ccc(c35)C2=O)C(=O)N(CCCNCc2ccc(OC)c(OC)c2OC)C4=O)c(OC)c1OC | -88.4% (active)
20 | O=C(Nc1ccccc1)Nc1ccc(Nc2ncnc3sc4c(c23)CCCC4)cc1 | 114% (inactive)
21 | O=S(=O)(Cc1cccc2c(CS(=O)(=O)c3ccc(Cl)cc3)cccc12)c1ccc(Cl)cc1 | 98.8% (inactive)
22 | COc1cc(CNC(=O)CCCC/C=C/C(C)C)ccc1OCc1nnc(Nc2ccccc2F)o1 | 111% (inactive)
23 | Nc1nc2c(c3ncncc13)C(c1cccc(C(F)(F)F)c1)Cc1ncncc1-2 (centres undefined) | 48.2% (inactive)
24 | Cn1cnc2nc[nH]c2c1=S | 106% (inactive)
25 | O=C(O)c1ccc(-c2nn(-c3ccc(C(=O)O)cc3)cc2CNc2ccc(Br)cc2)cc1 | 94.4% (inactive)
26 | O=C(N/N=C/c1coc2ccccc2c1=O)c1cc2oc(-c3ccccc3)cc2[nH]1 | 75.4% (inactive)
27 | CCC(C)C1NC(=O)C(CC(C)C)NC(=O)C(C)NC(=O)C(C(C)C)NC(=O)C(CCCCN)NC(=O)C(CC(C)C)NC(=O)C(C(C)C)NC(=O)[C@H](C)NC(=O)C(C(C)CC)NC(=O)C(CCCN=C(N)N)NC(=O)C(CCCCN)NC(=O)C(CCCN=C(N)N)NC(=O)C(CCCCN)NC(=O)C([C@H](C)CC)NC(=O)C(CCCCN)NC1=O (some centres undefined) | 37.3% (inactive)
28 | C=CCN(C)C | 113% (inactive)
29 | CCC(CCCN1C(=O)c2ccccc2C1=O)Nc1cc(OC)cc2cccnc12 (centres undefined) | 97.8% (inactive)
30 | O=c1c(N=Nc2nccs2)c(-c2ccccc2)[nH]n1-c1nc(-c2ccccc2)cs1 | 22.8% (inactive)
31 | Cc1ccc(C(=O)Nc2ccc(CN3CCN(C)CC3)c(C(F)(F)F)c2)cc1C#Cc1cncc2ncccc12 | -78.7% (active)
32 | CCOC(=O)C1C(=O)C(=O)N(C(C)C)C1C(=O)OCC (centres undefined) | 113% (inactive)
33 | COc1cc2c(cc1OC)C(Cc1cc(OC)c(OC)cc1[N+](=O)[O-])=NCC2 | 92.9% (inactive)
34 | COc1ccc2c(c1)/C(=C1/S/C(=N/c3nnc(C)s3)NC1=O)C(=O)N2Cc1ccc(Br)cc1 | 25.6% (inactive)

— PubChem BioAssay (NCI)
